# Reference: PubChem BioAssay AID1851 (National Center for Advancing Translational Sciences (NCATS), 2009)
# The campaign covered roughly 16,000 compounds. About 5,700 (36%) were called active. Not shown: some 24% with an inconclusive outcome. The call rests on the fitted dose curve; in most records, active means well fitted curve in the direction sought with a large enough effect; inconclusive means small, poorly fitted or top-dose-only effect, or effect the other way; inactive means no such curve, though single readings can be large or run the other way. The list shows a part of the results.
# Molecular target: Cytochrome P450 1A2 (Homo sapiens) (UniProt P05177)
# Sequence (P05177 whole entry, looked up): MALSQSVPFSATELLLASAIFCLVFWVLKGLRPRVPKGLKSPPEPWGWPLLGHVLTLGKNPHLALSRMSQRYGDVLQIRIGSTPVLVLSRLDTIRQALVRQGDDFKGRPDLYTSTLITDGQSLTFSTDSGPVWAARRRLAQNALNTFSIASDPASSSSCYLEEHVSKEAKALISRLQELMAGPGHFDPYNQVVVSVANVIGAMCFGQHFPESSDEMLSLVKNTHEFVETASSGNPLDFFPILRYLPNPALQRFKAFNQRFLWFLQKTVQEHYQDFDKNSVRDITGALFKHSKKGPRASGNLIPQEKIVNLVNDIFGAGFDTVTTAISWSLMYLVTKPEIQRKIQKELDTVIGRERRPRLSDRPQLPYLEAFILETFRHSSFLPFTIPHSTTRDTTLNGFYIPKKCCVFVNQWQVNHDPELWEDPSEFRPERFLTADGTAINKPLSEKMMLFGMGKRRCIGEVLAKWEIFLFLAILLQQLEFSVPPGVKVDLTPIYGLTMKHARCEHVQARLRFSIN
# Assay: Cytochrome panel assay with activity outcomes
# Conditions: recombinant CYP, pro-luciferin dealkylation, luminescence, p450-cyp1a2; series mostly up to 57.1 µM
# On the % scale 0 is the no-effect control and ±100 the full control effect.
Compound,"activity, negative = inhibition",AC50
CC1(C)CCCN(C(=O)c2coc(=O)c(Br)c2)C1,–,inactive
NC(=O)NC(=O)[C@H]1CCCC[C@@H]1C(=O)O,-6.09% [at 11.4 µM] (inactive),–
CCCc1cc(C(=O)Cc2nc3ccccc3s2)c(O)cc1O,–,2.24 µM (active)
O=C(O)CCC(=O)c1ccc(Cl)cc1,-17.8% [at 11.4 µM] (inactive),–
CC(C)NCCOCCSc1ccc(Cl)cc1,–,5.01 µM (active)
CSc1nsc(SC)c1NC(=O)Nc1ccccn1,–,2.51 µM (active)
Cc1cc(C)cc(Oc2nn[nH]n2)c1,–,inactive
Nc1ncc(-c2ccccc2)n1CC1CCCO1 (stereo unspecified),–,15.8 µM (active)
Cc1cnc2cc(Cl)ccc2c1SCC(=O)O,-2.26% [at 2.29 µM] (inactive),–
CCSC(=N)N,–,inactive
CS(=O)(=O)N1CCC2(CCN(C(=O)Nc3cccc(C#N)c3)CC2)CC1,–,inactive
CC(C)=NOCc1ccc(-c2cn([C@@H]3COC[C@@H]3O)nn2)cc1,-5.29% [at 11.4 µM] (inactive),–
O=C1CCN(S(=O)(=O)c2ccccc2)N1,–,inactive
CCc1ccc(-c2cc(C(F)(F)F)n3nc(C(=O)Nc4cnn(Cc5ccccc5C)c4)cc3n2)s1,–,inactive
COC(=O)C/C=C\[C@@H](C)[C@@H](/C=N\O[C@@H](C)c1cc(-c2c(C)cc(C)cc2C)no1)NS(=O)(=O)c1ccc(C)cc1,4.06% [at 11.4 µM] (inactive),–
O=[N+]([O-])c1ccc(C=Nc2ccc(Cl)cc2Cl)s1,–,2 µM (active)
Cc1occc1C(=O)NNC(=O)Cc1ccccc1,–,inactive
CCOC(=O)N1CCN(C(=O)c2cnc3n(c2=O)CCS3)CC1,–,inactive
O=C(CCN1CCCCC1)N1CCc2c([nH]c3ccccc23)[C@H]1c1cccnc1,-19.7% [at 2.29 µM] (inactive),–
O=C(Oc1ccccc1)N1CCC2(CCCN(c3ccc(-c4ccccc4)cc3)C2)CC1,–,inactive
CCCCCCCCCCCCCCCCCC(=O)O[C@H](CC(=O)O)C[N+](C)(C)C,–,inactive
CSc1nc2ccccc2cc1/C=C(\C#N)c1ccccc1,–,2.82 µM (active)
COc1ccccc1CNc1cc(-c2ccoc2)ncn1,–,15.8 µM (active)
CC(N)=NCCCC[C@H](N)C(=O)O,–,inactive
COC(=O)C/C=C\[C@@H](C)[C@@H](/C=N\O[C@@H](C)c1cc(-c2c(C)cc(C)cc2C)no1)OC,-3.54% [at 11.4 µM] (inactive),–
COc1ccccc1CNc1cc(-c2cccc(NS(C)(=O)=O)c2)ncn1,–,15.8 µM (active)
